Screening results (PubChem)
In the library only some 1.5% were active in any assay of this set; here they are far more common.
BRCA1 expr act: activators of BRCA1 expression; MCF7-BRCA1-FFLuc reporter, luminescence, 48 h; response scale: scaled: vehicle 0%, 10 µM genistein 100%; Potency, µM (highest dose often 46.1 µM), without a hit: at the highest dose activation, actives largely listed as activators; actives 1.1% (n = 380,000); also: potency is read from the fitted curve at half-maximal effect; nearly all actives have a fitted effect of over 80% in size
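Activators of BRCA1 expression were detected as increased firefly luciferase luminescence in engineered MCF7 cells after 48 h compound incubation. Signals were scaled to genistein 10 microM as full activation.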
gsp ag: agonists of gsp mutant (McCune-Albright syndrome) | gsp mutant cells, cAMP HTRF, 30 min | Potency, µM (series often up to 76.9 µM), for inactives: top-dose activation (cAMP increase), most hits filed as activators | actives 0.13% (n = 340,000); active = well fitted activation curve with a large enough effect; inconclusive = small, poorly fitted or top-dose-only effect, or another doubt; inactive = no such curve, though single readings can be large or run the other way; cell line not stated here;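 also: phosphodiesterase inhibitor Ro 20-1724 added with compounds to block cAMP breakdown; potency is read from the fitted curve at half-maximal effect; nearly all actives have a fitted effect of over 60% in size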
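Cells stably selected in G418 were plated at 2000/well, grown 16-24 hr, then given compounds in DMSO with the PDE inhibitor […] (300 uM solution added) for 30 min at 37C; cAMP was read by HTRF.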
IL-2 act: activates IL-2 in a cell-based reporter assay; IL-2 activation reporter assay, cell-based qHTS; stimulated with anti-CD3/CD4/CD28 beads; in transgenic mouse T cells; activation, % (series mostly up to about 46 µM); actives 0.065% (n = 360,000); in the data active = activation above about 50%; inconclusive = mostly about 30% to 49%; also: 0% is about no effect
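Unstimulated transgenic mouse T cells; 60-min compound exposure; bead-based TCR/CD4/CD28 stimulation; 18 h culture, 37 degrees C; dual fluorescence (EGFP, DsRed) plate cytometry.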
gsp antag: gsp mutant antagonism. gsp-mutant cells, cAMP HTRF, 30 min. Potency, µM (titrated, usually from 76.9 µM), without a hit: at the highest dose activity change, negative = inhibition, actives largely listed as inhibitors. actives 0.4% (n = 340,000). AID 624288; calls by dose curve; cell line not stated here;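 also: intracellular cAMP measured with PDE inhibitor Ro 20-1724 present during compound exposure; potency is read from the fitted curve at half-maximal effect; % is scaled to controls: 0 for no effect and ±100 for the full control effect; nearly all actives have a fitted effect of over 65% in size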
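HTRF cAMP measurement after 30 min RT detection following 30 min, 37C compound treatment alongside […] (added as 300 uM solution) in G418-selected cells seeded at 2000/well and grown 16–24 h.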
mIDH1 inhibitor: inhibitors of human mutant IDH1 R132H. Potency, µM (series often up to 76.6 µM), inactives show top-dose activity change, negative = inhibition, usual class: inhibitors. AID 602179. actives 0.093% (n = 390,000). IDH1-R132H enzyme, NADPH consumption, diaphorase/resazurin fluorescence; also: potency is read from the fitted curve at half-maximal effect; % is scaled to controls: 0 for no effect and ±100 for the full control effect; nearly all actives have a fitted effect of over 65% in size
Target sequence (O75874 whole entry R132H, stated change not applied): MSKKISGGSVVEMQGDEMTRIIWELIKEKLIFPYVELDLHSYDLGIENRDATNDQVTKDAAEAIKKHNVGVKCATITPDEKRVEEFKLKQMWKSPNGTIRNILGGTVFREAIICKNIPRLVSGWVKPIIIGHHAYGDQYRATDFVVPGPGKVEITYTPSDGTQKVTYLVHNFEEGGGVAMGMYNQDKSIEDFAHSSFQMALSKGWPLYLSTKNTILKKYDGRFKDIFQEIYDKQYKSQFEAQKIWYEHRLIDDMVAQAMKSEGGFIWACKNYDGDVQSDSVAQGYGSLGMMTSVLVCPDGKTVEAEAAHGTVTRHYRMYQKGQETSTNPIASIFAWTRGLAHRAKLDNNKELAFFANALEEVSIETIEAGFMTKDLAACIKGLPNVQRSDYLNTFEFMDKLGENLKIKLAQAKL
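IDH1-R132H (0.5 ug/mL) preincubated 30 min with compound, then NADPH (0.016 mM) and alpha-KG (2 mM) added; 80 min at RT, pH 7.5. Remaining NADPH coupled via diaphorase/resazurin to fluorescence (540/590 nm); concentration-response curves normalized to no-enzyme control.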
Numbers without * were called inactive; ? = inconclusive; / = no result shown; + = active, no number; [ ] = another dose, or the depositor's remark. Unless noted, calls follow the shape of the dose curve; as a rule, active = well fitted curve in the direction sought with a large enough effect; inconclusive = small, poorly fitted or top-dose-only effect, or another doubt; inactive = no such curve, though single readings can be large; an effect the other way counts as inactive or inconclusive.

SMILES | BRCA1 expr act | gsp ag | IL-2 act | gsp antag | mIDH1 inhibitor
CCn1cc(C(=O)N2CCN(c3ccccc3)CC2)c(=O)c2cc(S(=O)(=O)N(C)C3CCCCC3)ccc21 | 11% | / | / | / | 2%
CC(C)c1ccccc1Oc1c(C(F)(F)F)oc2c(CN3CCN(C)CC3)c(O)ccc2c1=O | / | / | / | / | -19%
Cc1nnc(N2C(=O)C(=O)/C(=C(/O)c3ccc4c(c3)OCCO4)C2c2ccc(F)cc2)s1 (configuration not stated) | 0% | 7.9µM* | -1 | -8% | 9%
Cc1[nH]c2ccccc2c1C1N2CC3(C)CN1CC(C)(C2)C3=O (configuration not stated) | / | / | / | / | 0%
CCc1nnc(NC(=O)c2cccc(OC)c2)s1 | 86% | -14% | 0 | -2% | 6%
CC1CCC2(CC1)NC(=O)N(CC(=O)NCCc1ccc(F)cc1)C2=O (configuration not stated) | -14% | -26% | 3 | 0% | -1%
CCOc1ccc(C2c3c(oc4ccc(C)cc4c3=O)C(=O)N2Cc2ccc3c(c2)OCO3)cc1OC (configuration not stated) | / | / | / | / | 15%
CC(C)OC(=O)c1cccc(NC(=O)c2ccccc2)c1 | 11µM* | 22% | -2 | ? | 7%
O=C(CSc1nccn1Cc1ccc2c(c1)OCO2)Nc1ccccc1F | / | / | / | / | 15%
Cn1cccc1C(=O)OCC(=O)Nc1ccc2c(c1)OCCO2 | 2µM* | -2%[15.4 µM] | -1 | 13% | 2%
Cc1cc(C)cc(NC(=O)C2CCN(c3cc(C)nc4c(-c5ccc(Cl)cc5)c(C)nn34)CC2)c1 | 6% | / | / | / | -9%
O=C(CN1CCN(S(=O)(=O)c2ccc(Cl)cc2)CC1)c1ccc(O)c(O)c1 | -3% | -16% | 0 | 6% | 0%
COc1ccc2oc(=O)c(-c3csc(Nc4ccc(O)cc4)n3)cc2c1 | -67% | 0% | -2 | 25µM* | 13%
CCOC(=O)c1cnc(SC)nc1N | 18% | -36% | 0 | 6% | 1%
CCN(C(=O)c1ccco1)c1nnc(-c2ccc(OC)cc2)s1 | ? | 32µM* | 2 | -1% | 3%
Cc1ccc(-c2nc3cc(N)ccc3o2)c(C)c1 | ? | 32µM* | 0 | 16% | 9%
CC1=C(C(=O)Nc2cccc(C(=O)N3CCN(c4cccc(C(F)(F)F)c4)CC3)c2)SCCO1 | -35% | 1% | -3 | 50µM* | -2%
Cc1ccc2cc3cc(C(=O)NC4CCCCC4)oc3nc2c1 | 4µM* | -1% | 1 | 1% | 2%
Cn1c2ccccc2c(=O)c2cc(NCCCN3CCOCC3)ccc21 | ? | / | 0 | -19% | 19%
Cc1ccc2c(c1)NC(=O)c1cccnc1N2 | 4.5µM* | 29% | 0 | -13% | 4%
COc1ccc(NC(=O)CN2CCCCC2)c([N+](=O)[O-])c1 | 10µM* | -11% | 0 | 5% | -1%
CCCC(CCC)C(=O)Nc1cc(-c2cn3cccnc3n2)ccc1OC | / | / | / | / | -4%
COC(=O)C(Cc1ccc(OC(=O)c2ccccc2Cl)cc1)N1Cc2ccccc2C1=O (configuration not stated) | 6.3µM* | -3% | -2 | -26% | -1%
CCCC1CCC(c2ccc(OCC)cc2)=CC1=O (configuration not stated) | 8.9µM* | -40% | -1 | -12% | 13%
O/N=C(/CCc1ccccc1)c1ccc2c(c1)OCCO2 | 2.8µM* | -16%[15.4 µM] | -1 | -5% | 14%
SMILES | BRCA1 expr act | gsp ag | IL-2 act | gsp antag | mIDH1 inhibitor
CCC(C)[C@H](NC(=O)C1CC(=O)N(c2ccc(OC)cc2)C1)C(=O)NC1CCCC1 (some centres not stated) | 4% | 22% | -3 | 9% | -11%
NCCCN(Cc1ccc(Cl)cc1)c1ccc(Br)cn1 | -26% | / | / | / | /
CN(c1ccccc1)c1nc(N)c([N+](=O)[O-])c(Nc2ccccc2)n1 | -15% | -13% | -2 | 5% | -5%
O=C(N/N=C/c1ccc2ccccc2c1)c1ccc(COc2ccc3c(c2)CCC3)o1 | 2µM* | 6% | -1 | 16% | -7%
COc1ccc(C2=NN(c3ccccc3)C(c3ccc(OC)c(OC)c3)C2)cc1 (configuration not stated) | 10µM* | ? | 0 | 7% | -2%
c1cncc(-c2nnc(-c3cccnc3)nn2)c1 | -87% | -13% | -2 | -8% | 18%
Cc1ccc2nc(-c3cccc(N)c3)[nH]c2c1 | -17% | 7% | -1 | 6% | 8%
O=C(/C=C/c1c(F)cccc1Cl)Nc1ncccn1 | 35% | -2% | -2 | 12% | 4%
CC(C)S(=O)(=O)c1csc(C(=O)Nc2ccc(F)cc2)c1N | ? | -6%[15.4 µM] | -4 | + | 8%
CC(C)NC(=O)CSc1nc(-c2ccccc2)cs1 | 10µM* | -30% | -1 | 5% | 6%
COc1ccc(-c2csc(N(C)C(=O)c3ccco3)n2)cc1 | 7.1µM* | -11%[15.4 µM] | 0 | 0% | 7%
CC(=O)c1ccc(NC(=O)Cn2nc(N3CCN(c4ccccc4)CC3)ccc2=O)cc1 | / | / | / | / | -11%
COc1cc(C2CC(=O)N(Cc3cccc(F)c3)c3ccccc3S2)cc(OC)c1OC (configuration not stated) | -17% | / | / | / | 0%
Cc1ccc(-c2nnc(Cc3ccc(Cl)cc3)o2)cc1 | 13µM* | -3% | -2 | -2% | 9%
O=C(c1ccccc1)c1ccc2c(c1)OCCCO2 | 1.4µM* | 20% | -1 | -2% | -6%
CCOC(=O)CNC(=O)c1ccc(SCC)cc1 | 13µM* | -1%[15.4 µM] | 2 | 0% | 16%
COc1cc2nc(N3CCCN(C)CC3)nc(NC3CCN(C)CC3)c2cc1OC | -40% | / | / | / | /
O=C(Cc1ccc(Cl)cc1)N/N=C/c1cccc(O)c1 | 0% | 0% | 1 | 50µM* | 4%
Fc1cccc(F)c1-c1nc(-c2ccncc2)no1 | 8.9µM* | ? | -1 | 7% | 7%
O=C1CS(=O)(=O)C2(C(=O)N(Cc3ccccc3Cl)c3ccccc32)N1c1ccc(F)cc1 (configuration not stated) | -5% | / | / | / | 20%
O=C(Cc1ccc(OCc2ccccn2)cc1)NO | 12% | / | / | / | /
CCOC(=O)c1cccc(NC(=O)c2cc3sccc3n2Cc2ccc(Cl)cc2)c1 | -8% | / | / | / | 12%
CN(C)c1ccc(C(I)C(I)c2ccnc3ccccc23)cc1 (configuration not stated) | 23% | / | / | / | /
O=C(CSc1cn(Cc2ccccc2)c2ccccc12)Nc1nccs1 | 11µM* | -14% | -4 | -7% | 11%
CC#C[C@]1(O)CC[C@H]2[C@@H]3CCC4=CC(=O)CCC4=C3[C@@H](c3ccc(N(C)C)cc3)C[C@@]21C | 0% | / | 0 | 35µM* | -11%
O=C(Nc1ccccc1Sc1ccccc1)c1cnn2c1NC(=C1CC1)C=C2C(F)(F)F | 0% | / | / | / | /
